# Experimental data published in PMC13541613, “GHT-SELEX demonstrates unexpectedly high intrinsic sequence specificity and complex DNA binding of many human transcription factors”.
# Biological target: ZNF721 full-length (Homo sapiens, UniProt Q8TF20-2 1-923)
# Test: HT-SELEX; 20 mM HEPES pH 7, 140 mM KCl, 5 mM NaCl, 1 mM K2HPO4, 2 mM MgSO4, 100 uM EGTA, ZnSO4, 0.1% Tween20; room temperature, 1 h; high values mean tight binding
# Conditions: protein: ivt; tags: eGFP (N-terminal); dsDNA, one strand shown
# Method in brief: (§1)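 Bead-immobilised tagged transcription factor (full-length or DNA-binding-domain fragment), made in HEK293 lysate or cell-free extract, was incubated with a randomized 40-base DNA library. Binding was for 1 h at room temperature in HEPES/KCl low-stringency buffer with Tween20. After washing and heat elution, bound DNA was PCR-amplified over successive cycles and Illumina-sequenced (~3 million 60 bp reads per sample). Binding signal is a relative k-mer count in selected reads; higher means tighter binding.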
# Chain of ZNF721 full-length (Q8TF20 other isoform, or with tags, fused parts or gaps): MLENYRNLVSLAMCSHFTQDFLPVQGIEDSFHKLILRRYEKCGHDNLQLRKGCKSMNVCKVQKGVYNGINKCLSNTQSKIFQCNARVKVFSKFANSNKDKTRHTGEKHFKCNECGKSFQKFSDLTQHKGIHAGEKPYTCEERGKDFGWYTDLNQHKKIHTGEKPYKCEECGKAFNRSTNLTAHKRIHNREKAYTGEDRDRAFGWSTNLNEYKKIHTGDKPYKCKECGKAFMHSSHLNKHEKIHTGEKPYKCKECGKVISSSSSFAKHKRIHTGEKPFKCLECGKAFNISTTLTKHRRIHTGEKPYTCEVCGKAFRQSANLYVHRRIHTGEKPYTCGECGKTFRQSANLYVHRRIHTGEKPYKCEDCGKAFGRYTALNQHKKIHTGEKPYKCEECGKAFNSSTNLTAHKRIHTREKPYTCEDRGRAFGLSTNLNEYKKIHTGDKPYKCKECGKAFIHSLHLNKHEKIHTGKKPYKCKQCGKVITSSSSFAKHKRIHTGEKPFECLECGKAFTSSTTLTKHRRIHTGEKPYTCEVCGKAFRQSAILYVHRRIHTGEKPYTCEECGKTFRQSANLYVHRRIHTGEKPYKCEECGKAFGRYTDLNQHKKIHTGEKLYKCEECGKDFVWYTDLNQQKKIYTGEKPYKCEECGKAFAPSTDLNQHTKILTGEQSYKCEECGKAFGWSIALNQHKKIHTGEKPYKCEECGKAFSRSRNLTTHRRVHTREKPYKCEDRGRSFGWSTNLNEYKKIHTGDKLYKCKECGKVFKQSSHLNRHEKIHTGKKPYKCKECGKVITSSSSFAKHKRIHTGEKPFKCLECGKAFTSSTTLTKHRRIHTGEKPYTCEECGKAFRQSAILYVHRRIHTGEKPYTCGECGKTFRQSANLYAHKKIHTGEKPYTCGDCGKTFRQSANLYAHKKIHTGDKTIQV
row,Sequence,binding signal
1,ACGAAAAAAA,0.107 relative 10-mer count
2,CTCCCCCTCC,0.14 relative 10-mer count
3,CTCCCGCCCC,0.136 relative 10-mer count
4,AAGCGTATCC,0.108 relative 10-mer count
5,CCCCCGCCCA,0.167 relative 10-mer count
6,CCCTCCACCA,0.109 relative 10-mer count
7,CGCCCCGCCC,0.139 relative 10-mer count
8,CTCCCCCCTC,0.108 relative 10-mer count
9,CCGCCCCACC,0.257 relative 10-mer count
10,CCAAAAAAAG,0.124 relative 10-mer count
11,AGGTGGTGGG,0.113 relative 10-mer count
12,ACCCCCCCCA,0.154 relative 10-mer count
13,CACCCGCCCA,0.103 relative 10-mer count
14,GCCCCCCCCC,0.112 relative 10-mer count
15,GTGGGTGGGA,0.137 relative 10-mer count
16,CCCCCCGCCG,0.104 relative 10-mer count
17,CAACCCCCCC,0.131 relative 10-mer count
18,ACCCCACACC,0.14 relative 10-mer count
19,AGCATATCCA,0.107 relative 10-mer count
20,ACCCCCACCC,0.267 relative 10-mer count

row,Sequence,binding signal
1,ACCCCACCGC,0.106 relative 10-mer count
2,CCCAACCCCC,0.208 relative 10-mer count
3,CACACCCCCC,0.146 relative 10-mer count
4,TGGGTATGAA,0.14 relative 10-mer count
5,CCCCCTCCCA,0.157 relative 10-mer count
6,CCCTCCCCCC,0.342 relative 10-mer count
7,CCGAAAAAAG,0.106 relative 10-mer count
8,CCACGACCCC,0.118 relative 10-mer count
9,CCCCACTCCC,0.157 relative 10-mer count
10,GGCGGGGGGA,0.126 relative 10-mer count
11,CCCCCCTACC,0.127 relative 10-mer count
12,CCCCGCCCCC,0.297 relative 10-mer count
13,AAAAAAGCGT,0.276 relative 10-mer count
14,CCCCCCCCCA,0.16 relative 10-mer count
15,GGGGGAGGGA,0.151 relative 10-mer count
16,AGCGTATCCT,0.146 relative 10-mer count
17,ACCGCCCCCC,0.135 relative 10-mer count
18,AAAAAAGCTA,0.489 relative 10-mer count
19,CACCCCCCCA,0.16 relative 10-mer count
20,CCCACACCCA,0.107 relative 10-mer count

# Biological target: ZNF721 DBD1 (Homo sapiens, UniProt Q8TF20-2 29-461)
# Test: as above
# Conditions: protein: ivt; tags: eGFP (N-terminal); dsDNA, one strand shown
# Method in brief: as §1
# Chain of ZNF721 DBD1 (Q8TF20 17-449): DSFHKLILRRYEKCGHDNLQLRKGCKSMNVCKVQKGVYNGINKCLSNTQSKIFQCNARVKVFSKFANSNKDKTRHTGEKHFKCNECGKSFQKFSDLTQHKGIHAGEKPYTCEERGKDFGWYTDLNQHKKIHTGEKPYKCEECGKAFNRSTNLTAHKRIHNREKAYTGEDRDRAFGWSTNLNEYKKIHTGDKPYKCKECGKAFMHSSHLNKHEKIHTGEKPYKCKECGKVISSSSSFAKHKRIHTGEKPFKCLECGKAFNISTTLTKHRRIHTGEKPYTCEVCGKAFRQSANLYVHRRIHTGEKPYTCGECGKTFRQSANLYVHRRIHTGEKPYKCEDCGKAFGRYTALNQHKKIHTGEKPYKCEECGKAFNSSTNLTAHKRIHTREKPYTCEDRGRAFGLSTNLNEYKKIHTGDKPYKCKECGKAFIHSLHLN
row,Sequence,binding signal
1,ACGAAAAAAA,0.0146 relative 10-mer count
2,CTCCCCCTCC,0.00784 relative 10-mer count
3,CTCCCGCCCC,0.00596 relative 10-mer count
4,AAGCGTATCC,0.0756 relative 10-mer count
5,CCCCCGCCCA,0.00638 relative 10-mer count
6,CCCTCCACCA,0.00436 relative 10-mer count
7,CGCCCCGCCC,0.00555 relative 10-mer count
8,CTCCCCCCTC,0.00605 relative 10-mer count
9,CCGCCCCACC,0.00894 relative 10-mer count
10,CCAAAAAAAG,0.00812 relative 10-mer count
11,AGGTGGTGGG,0.00601 relative 10-mer count
12,ACCCCCCCCA,0.005 relative 10-mer count
13,CACCCGCCCA,0.00358 relative 10-mer count
14,GCCCCCCCCC,0.00367 relative 10-mer count
15,GTGGGTGGGA,0.00729 relative 10-mer count
16,CCCCCCGCCG,0.00303 relative 10-mer count
17,CAACCCCCCC,0.00431 relative 10-mer count
18,ACCCCACACC,0.00436 relative 10-mer count
19,AGCATATCCA,0.0108 relative 10-mer count
20,ACCCCCACCC,0.0108 relative 10-mer count

row,Sequence,binding signal
1,ACCCCACCGC,0.00408 relative 10-mer count
2,CCCAACCCCC,0.00789 relative 10-mer count
3,CACACCCCCC,0.00514 relative 10-mer count
4,TGGGTATGAA,0.192 relative 10-mer count
5,CCCCCTCCCA,0.00784 relative 10-mer count
6,CCCTCCCCCC,0.0158 relative 10-mer count
7,CCGAAAAAAG,0.016 relative 10-mer count
8,CCACGACCCC,0.00344 relative 10-mer count
9,CCCCACTCCC,0.00688 relative 10-mer count
10,GGCGGGGGGA,0.00619 relative 10-mer count
11,CCCCCCTACC,0.00569 relative 10-mer count
12,CCCCGCCCCC,0.0122 relative 10-mer count
13,AAAAAAGCGT,0.0607 relative 10-mer count
14,CCCCCCCCCA,0.00477 relative 10-mer count
15,GGGGGAGGGA,0.00936 relative 10-mer count
16,AGCGTATCCT,0.0287 relative 10-mer count
17,ACCGCCCCCC,0.00642 relative 10-mer count
18,AAAAAAGCTA,0.222 relative 10-mer count
19,CACCCCCCCA,0.00716 relative 10-mer count
20,CCCACACCCA,0.00468 relative 10-mer count

# Biological target: ZNF721 DBD2 (Homo sapiens, UniProt Q8TF20-2 395-923)
# Test: as above
# Conditions: protein: ivt; tags: eGFP (N-terminal); dsDNA, one strand shown
# Method in brief: as §1
# Chain of ZNF721 DBD2 (Q8TF20 383-911): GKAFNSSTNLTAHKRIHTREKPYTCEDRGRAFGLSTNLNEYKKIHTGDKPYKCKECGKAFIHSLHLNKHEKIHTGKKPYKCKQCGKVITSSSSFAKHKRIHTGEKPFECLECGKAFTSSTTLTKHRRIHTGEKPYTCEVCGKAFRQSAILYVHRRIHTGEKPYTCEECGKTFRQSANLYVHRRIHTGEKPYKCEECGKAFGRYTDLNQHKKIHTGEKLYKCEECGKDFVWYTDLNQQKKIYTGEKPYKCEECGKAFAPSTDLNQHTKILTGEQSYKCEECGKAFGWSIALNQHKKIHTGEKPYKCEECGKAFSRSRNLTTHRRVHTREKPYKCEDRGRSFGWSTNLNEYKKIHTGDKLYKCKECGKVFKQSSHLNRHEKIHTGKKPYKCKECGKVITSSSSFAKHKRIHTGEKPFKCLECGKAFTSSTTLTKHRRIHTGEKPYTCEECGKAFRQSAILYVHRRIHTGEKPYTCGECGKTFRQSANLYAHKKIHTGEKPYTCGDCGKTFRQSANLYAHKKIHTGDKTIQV
row,Sequence,binding signal
1,ACGAAAAAAA,0.0612 relative 10-mer count
2,CTCCCCCTCC,0.00324 relative 10-mer count
3,CTCCCGCCCC,0.00192 relative 10-mer count
4,AAGCGTATCC,0.00863 relative 10-mer count
5,CCCCCGCCCA,0.00192 relative 10-mer count
6,CCCTCCACCA,0.00659 relative 10-mer count
7,CGCCCCGCCC,0.00132 relative 10-mer count
8,CTCCCCCCTC,0.00336 relative 10-mer count
9,CCGCCCCACC,0.00407 relative 10-mer count
10,CCAAAAAAAG,0.0564 relative 10-mer count
11,AGGTGGTGGG,0.00587 relative 10-mer count
12,ACCCCCCCCA,0.00276 relative 10-mer count
13,CACCCGCCCA,0.0024 relative 10-mer count
14,GCCCCCCCCC,0.00276 relative 10-mer count
15,GTGGGTGGGA,0.00563 relative 10-mer count
16,CCCCCCGCCG,0.0024 relative 10-mer count
17,CAACCCCCCC,0.00252 relative 10-mer count
18,ACCCCACACC,0.00276 relative 10-mer count
19,AGCATATCCA,0.102 relative 10-mer count
20,ACCCCCACCC,0.0036 relative 10-mer count

row,Sequence,binding signal
1,ACCCCACCGC,0.00336 relative 10-mer count
2,CCCAACCCCC,0.00168 relative 10-mer count
3,CACACCCCCC,0.0018 relative 10-mer count
4,TGGGTATGAA,0.00108 relative 10-mer count
5,CCCCCTCCCA,0.00455 relative 10-mer count
6,CCCTCCCCCC,0.00515 relative 10-mer count
7,CCGAAAAAAG,0.0415 relative 10-mer count
8,CCACGACCCC,0.003 relative 10-mer count
9,CCCCACTCCC,0.00216 relative 10-mer count
10,GGCGGGGGGA,0.0024 relative 10-mer count
11,CCCCCCTACC,0.0036 relative 10-mer count
12,CCCCGCCCCC,0.00228 relative 10-mer count
13,AAAAAAGCGT,0.0512 relative 10-mer count
14,CCCCCCCCCA,0.00312 relative 10-mer count
15,GGGGGAGGGA,0.00384 relative 10-mer count
16,AGCGTATCCT,0.192 relative 10-mer count
17,ACCGCCCCCC,0.00132 relative 10-mer count
18,AAAAAAGCTA,0.00276 relative 10-mer count
19,CACCCCCCCA,0.00443 relative 10-mer count
20,CCCACACCCA,0.00455 relative 10-mer count
